Reference: article PMC7862700, “An all-to-all approach to the identification of sequence-specific readers for epigenetic DNA modifications on cytosine”

Experiments:
Assay in all cases: DAPPL (digital affinity profiling via proximity ligation, sequencing); 10 mM Tris-HCl pH 7.5, 50 mM NaCl, 1 mM DTT, 4% glycerol, room temperature, 30 min; GST-TFs on glutathione beads, 16-mer random dsDNA library, 0.1% formaldehyde crosslink after washing; high values mean tight binding
FLI1 = target: T1, FLI1 (Homo sapiens, UniProt Q01543 1-452); details: protein: recombinant; tags: N-terminal GST; dsDNA, one strand shown
T1 sequence: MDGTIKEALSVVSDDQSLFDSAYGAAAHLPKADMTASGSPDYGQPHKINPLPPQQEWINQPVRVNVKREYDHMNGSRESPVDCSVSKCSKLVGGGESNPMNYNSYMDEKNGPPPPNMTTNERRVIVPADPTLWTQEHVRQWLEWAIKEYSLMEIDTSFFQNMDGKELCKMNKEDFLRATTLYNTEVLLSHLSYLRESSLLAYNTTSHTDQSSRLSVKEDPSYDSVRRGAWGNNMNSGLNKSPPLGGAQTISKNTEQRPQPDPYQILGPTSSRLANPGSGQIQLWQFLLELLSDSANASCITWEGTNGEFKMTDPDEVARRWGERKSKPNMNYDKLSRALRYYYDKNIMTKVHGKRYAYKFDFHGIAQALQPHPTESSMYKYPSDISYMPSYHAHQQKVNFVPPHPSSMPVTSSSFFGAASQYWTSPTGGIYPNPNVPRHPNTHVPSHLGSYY
Summary of the method: (§1)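 Pools of DNA-barcoded human transcription factors, expressed in yeast as GST fusions on glutathione beads and combined with a tag-only sample, were incubated with 200 nmole of a 16-mer random double-stranded DNA library. Incubation took 30 min at room temperature in Tris/NaCl/DTT/glycerol buffer and was followed by washing, 0.1% formaldehyde crosslinking, proximity ligation (BsaI/T4 ligase, 1 h, 37 °C), PCR amplification and sequencing on an Illumina NextSeq500. Binding signal is the ratio of a hexamer's read frequency for a factor to its frequency for the tag-only sample.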

ELK1 = target: T2, ELK1 (Homo sapiens, UniProt P19419 1-428); details: protein: recombinant; tags: N-terminal GST; dsDNA, one strand shown
T2 sequence: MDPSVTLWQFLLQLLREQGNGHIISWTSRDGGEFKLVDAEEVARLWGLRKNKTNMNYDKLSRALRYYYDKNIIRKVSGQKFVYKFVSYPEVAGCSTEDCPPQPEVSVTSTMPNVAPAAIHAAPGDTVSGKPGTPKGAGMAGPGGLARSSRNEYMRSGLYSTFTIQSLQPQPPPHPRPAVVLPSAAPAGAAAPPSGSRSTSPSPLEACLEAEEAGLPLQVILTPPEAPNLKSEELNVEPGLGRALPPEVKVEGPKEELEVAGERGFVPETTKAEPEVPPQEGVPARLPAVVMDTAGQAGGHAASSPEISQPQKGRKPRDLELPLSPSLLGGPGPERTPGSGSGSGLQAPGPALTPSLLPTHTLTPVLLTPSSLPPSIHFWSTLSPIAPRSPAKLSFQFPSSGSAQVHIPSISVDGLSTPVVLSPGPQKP
Summary of the method: as §1

GABPA = target: T3, GABPA (Homo sapiens, UniProt Q06546 1-454); details: protein: recombinant; tags: N-terminal GST; dsDNA, one strand shown
T3 sequence: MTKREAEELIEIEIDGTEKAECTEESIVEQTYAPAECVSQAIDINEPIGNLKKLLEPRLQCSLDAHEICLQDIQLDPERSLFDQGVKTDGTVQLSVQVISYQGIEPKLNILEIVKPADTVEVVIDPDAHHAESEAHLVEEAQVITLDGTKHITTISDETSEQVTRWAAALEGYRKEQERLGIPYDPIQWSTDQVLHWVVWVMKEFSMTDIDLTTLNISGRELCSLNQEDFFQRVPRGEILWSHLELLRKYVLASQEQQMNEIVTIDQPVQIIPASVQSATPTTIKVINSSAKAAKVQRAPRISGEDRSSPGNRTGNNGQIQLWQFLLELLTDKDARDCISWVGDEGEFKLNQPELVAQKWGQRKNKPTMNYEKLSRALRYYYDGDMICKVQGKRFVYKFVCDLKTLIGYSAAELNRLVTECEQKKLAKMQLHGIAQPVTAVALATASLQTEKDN
Summary of the method: as §1

ERG = target: T4, ERG (Homo sapiens, UniProt P11308 1-479); details: protein: recombinant; tags: N-terminal GST; dsDNA, one strand shown
T4 sequence: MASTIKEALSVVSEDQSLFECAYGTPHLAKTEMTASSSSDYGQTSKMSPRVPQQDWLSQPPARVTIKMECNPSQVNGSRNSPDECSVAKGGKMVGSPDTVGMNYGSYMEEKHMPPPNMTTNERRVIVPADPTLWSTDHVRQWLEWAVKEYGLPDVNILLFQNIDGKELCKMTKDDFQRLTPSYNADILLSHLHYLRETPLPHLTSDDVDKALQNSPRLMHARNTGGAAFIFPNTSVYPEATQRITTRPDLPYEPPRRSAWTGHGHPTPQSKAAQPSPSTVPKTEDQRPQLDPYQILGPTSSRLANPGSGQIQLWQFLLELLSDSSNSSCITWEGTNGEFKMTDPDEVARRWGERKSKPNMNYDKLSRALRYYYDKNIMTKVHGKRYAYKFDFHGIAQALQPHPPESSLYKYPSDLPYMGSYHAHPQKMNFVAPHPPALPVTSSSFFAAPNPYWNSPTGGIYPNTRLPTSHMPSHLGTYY
Summary of the method: as §1

ELF1 = ELF1 (Homo sapiens, UniProt P32519 1-619); details: protein: recombinant; tags: N-terminal GST; dsDNA, one strand shown
Summary of the method: as §1

EHF = target: T5, EHF (Homo sapiens, UniProt Q9NZC4 1-300); details: protein: recombinant; tags: N-terminal GST; dsDNA, one strand shown
T5 sequence: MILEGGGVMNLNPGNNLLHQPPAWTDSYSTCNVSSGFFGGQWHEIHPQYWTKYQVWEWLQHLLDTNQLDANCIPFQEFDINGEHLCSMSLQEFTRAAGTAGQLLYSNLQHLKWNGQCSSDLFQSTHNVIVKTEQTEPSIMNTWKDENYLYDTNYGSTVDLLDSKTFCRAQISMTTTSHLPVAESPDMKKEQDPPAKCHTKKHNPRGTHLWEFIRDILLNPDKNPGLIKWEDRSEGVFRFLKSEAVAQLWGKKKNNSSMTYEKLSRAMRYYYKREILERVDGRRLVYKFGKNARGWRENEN
Summary of the method: as §1

SPI1 = SPI1 (Homo sapiens, UniProt P17947 1-270); details: protein: recombinant; tags: N-terminal GST; dsDNA, one strand shown
Summary of the method: as §1

SPIB = SPIB (Homo sapiens, UniProt Q01892 1-262); details: protein: recombinant; tags: N-terminal GST; dsDNA, one strand shown
Summary of the method: as §1

ELK3 = target: T6, ELK3 (Homo sapiens, UniProt P41970 1-407); details: protein: recombinant; tags: N-terminal GST; dsDNA, one strand shown
T6 sequence: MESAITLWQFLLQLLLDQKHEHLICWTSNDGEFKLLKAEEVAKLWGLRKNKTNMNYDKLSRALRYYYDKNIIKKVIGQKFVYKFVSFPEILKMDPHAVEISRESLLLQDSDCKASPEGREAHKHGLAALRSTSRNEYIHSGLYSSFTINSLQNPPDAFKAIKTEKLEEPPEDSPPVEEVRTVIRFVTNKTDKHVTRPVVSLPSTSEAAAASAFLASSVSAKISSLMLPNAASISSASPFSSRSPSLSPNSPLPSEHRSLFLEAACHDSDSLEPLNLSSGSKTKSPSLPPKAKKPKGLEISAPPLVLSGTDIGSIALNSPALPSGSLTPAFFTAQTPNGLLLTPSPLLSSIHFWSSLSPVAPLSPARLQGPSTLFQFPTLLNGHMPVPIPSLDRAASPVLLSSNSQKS
Summary of the method: as §1

FEV = target: T7, FEV (Homo sapiens, UniProt Q99581 1-238); details: protein: recombinant; tags: N-terminal GST; dsDNA, one strand shown
T7 sequence: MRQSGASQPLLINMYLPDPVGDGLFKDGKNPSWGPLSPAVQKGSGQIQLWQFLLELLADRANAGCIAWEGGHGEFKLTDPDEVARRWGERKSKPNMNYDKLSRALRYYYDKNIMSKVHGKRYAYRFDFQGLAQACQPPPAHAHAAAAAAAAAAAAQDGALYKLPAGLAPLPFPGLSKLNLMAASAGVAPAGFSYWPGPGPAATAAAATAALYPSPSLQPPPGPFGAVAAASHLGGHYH
Summary of the method: as §1

ETV5 = ETV5 (Homo sapiens, UniProt P41161 1-510); details: protein: recombinant; tags: N-terminal GST; dsDNA, one strand shown
Summary of the method: as §1

HSF1 = HSF1 (Homo sapiens, UniProt Q00613 1-529); details: protein: recombinant; tags: N-terminal GST; chain copies: 3; dsDNA, one strand shown
Summary of the method: as §1

SPIC = target: T8, SPIC (Homo sapiens, UniProt Q8N5J4 1-248); details: protein: recombinant; tags: N-terminal GST; dsDNA, one strand shown
T8 sequence: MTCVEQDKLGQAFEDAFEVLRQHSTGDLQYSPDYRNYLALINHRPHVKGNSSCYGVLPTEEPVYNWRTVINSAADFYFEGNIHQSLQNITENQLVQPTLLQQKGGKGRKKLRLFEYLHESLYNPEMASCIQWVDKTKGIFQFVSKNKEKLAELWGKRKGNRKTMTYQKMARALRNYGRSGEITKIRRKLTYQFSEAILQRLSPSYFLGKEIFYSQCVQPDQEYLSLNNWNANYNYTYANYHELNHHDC
Summary of the method: as §1

ELF4 = ELF4 (Homo sapiens, UniProt Q99607 1-663); details: protein: recombinant; tags: N-terminal GST; dsDNA, one strand shown
Summary of the method: as §1

ELK4 = target: T9, ELK4 (Homo sapiens, UniProt P28324-2 1-405); details: protein: recombinant; tags: N-terminal GST; dsDNA, one strand shown
T9 sequence: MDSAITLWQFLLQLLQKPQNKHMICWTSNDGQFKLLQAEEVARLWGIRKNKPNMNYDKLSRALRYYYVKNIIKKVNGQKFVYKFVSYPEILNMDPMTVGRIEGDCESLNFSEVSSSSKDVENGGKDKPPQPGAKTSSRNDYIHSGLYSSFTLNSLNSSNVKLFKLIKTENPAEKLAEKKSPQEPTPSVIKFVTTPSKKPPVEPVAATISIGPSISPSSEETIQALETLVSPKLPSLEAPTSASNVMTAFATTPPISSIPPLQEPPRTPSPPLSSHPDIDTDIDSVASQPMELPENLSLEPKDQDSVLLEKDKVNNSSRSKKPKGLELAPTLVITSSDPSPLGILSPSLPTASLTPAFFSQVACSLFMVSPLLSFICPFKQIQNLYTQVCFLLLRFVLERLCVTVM
Summary of the method: as §1

ETV2 = target: T10, ETV2 (Homo sapiens, UniProt O00321 1-342); details: protein: recombinant; tags: N-terminal GST; dsDNA, one strand shown
T10 sequence: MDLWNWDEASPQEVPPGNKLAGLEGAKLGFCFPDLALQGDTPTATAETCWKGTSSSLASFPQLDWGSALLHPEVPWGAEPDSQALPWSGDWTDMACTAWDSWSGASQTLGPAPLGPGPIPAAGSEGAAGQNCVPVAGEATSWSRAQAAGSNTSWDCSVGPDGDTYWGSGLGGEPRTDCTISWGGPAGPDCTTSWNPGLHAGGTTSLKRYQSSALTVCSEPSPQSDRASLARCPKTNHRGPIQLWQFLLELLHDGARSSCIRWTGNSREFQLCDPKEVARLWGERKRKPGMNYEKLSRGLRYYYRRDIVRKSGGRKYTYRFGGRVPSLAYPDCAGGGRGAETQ
Summary of the method: as §1

ELF3 = target: T11, ELF3 (Homo sapiens, UniProt P78545 1-371); details: protein: recombinant; tags: N-terminal GST; dsDNA, one strand shown
T11 sequence: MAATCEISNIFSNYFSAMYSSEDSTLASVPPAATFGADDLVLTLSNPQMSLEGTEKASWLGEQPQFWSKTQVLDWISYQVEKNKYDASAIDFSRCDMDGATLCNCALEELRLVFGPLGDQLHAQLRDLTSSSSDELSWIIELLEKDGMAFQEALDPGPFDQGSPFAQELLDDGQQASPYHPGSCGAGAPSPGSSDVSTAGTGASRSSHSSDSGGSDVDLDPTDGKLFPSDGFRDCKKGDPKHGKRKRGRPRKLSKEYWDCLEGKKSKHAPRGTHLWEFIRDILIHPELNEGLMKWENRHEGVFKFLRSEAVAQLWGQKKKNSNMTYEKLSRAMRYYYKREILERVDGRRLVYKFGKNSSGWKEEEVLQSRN
Summary of the method: as §1

CRX = CRX (Homo sapiens, UniProt O43186 1-299); details: protein: recombinant; tags: N-terminal GST; dsDNA, one strand shown
Summary of the method: as §1

ETV1 = ETV1 (Homo sapiens, UniProt P50549 1-477); details: protein: recombinant; tags: N-terminal GST; dsDNA, one strand shown
Summary of the method: as §1

ETV5, sequence (P41161 whole entry): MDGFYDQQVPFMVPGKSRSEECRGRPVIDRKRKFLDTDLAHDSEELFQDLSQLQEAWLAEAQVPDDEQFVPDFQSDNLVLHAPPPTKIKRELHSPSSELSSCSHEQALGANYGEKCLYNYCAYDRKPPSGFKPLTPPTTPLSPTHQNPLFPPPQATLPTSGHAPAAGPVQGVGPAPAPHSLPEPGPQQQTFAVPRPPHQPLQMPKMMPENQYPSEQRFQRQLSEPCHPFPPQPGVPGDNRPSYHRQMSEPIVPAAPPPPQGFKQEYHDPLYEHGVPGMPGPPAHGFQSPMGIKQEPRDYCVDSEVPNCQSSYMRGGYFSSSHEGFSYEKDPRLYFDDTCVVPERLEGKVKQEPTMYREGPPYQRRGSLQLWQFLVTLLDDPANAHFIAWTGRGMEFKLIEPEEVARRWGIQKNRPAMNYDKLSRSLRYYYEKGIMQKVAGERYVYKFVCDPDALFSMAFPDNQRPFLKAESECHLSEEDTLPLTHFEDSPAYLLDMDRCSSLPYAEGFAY
ELF4, sequence (Q99607 whole entry): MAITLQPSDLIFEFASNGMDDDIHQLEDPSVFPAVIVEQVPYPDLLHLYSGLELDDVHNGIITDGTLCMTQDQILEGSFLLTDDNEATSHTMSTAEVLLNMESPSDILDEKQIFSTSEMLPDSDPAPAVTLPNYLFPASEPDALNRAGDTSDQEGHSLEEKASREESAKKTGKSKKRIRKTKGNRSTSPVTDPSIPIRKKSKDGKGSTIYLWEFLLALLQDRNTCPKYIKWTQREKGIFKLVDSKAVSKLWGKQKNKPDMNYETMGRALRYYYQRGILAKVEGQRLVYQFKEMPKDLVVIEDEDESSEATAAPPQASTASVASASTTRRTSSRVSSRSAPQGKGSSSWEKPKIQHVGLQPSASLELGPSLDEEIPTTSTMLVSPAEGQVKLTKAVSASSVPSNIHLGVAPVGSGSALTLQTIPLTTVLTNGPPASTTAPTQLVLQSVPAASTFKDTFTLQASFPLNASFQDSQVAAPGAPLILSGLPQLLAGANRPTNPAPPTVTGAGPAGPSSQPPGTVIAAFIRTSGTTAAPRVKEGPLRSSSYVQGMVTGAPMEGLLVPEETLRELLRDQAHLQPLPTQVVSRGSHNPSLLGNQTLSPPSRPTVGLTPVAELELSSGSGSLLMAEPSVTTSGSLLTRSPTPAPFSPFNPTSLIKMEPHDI
ETV1, sequence (P50549 whole entry): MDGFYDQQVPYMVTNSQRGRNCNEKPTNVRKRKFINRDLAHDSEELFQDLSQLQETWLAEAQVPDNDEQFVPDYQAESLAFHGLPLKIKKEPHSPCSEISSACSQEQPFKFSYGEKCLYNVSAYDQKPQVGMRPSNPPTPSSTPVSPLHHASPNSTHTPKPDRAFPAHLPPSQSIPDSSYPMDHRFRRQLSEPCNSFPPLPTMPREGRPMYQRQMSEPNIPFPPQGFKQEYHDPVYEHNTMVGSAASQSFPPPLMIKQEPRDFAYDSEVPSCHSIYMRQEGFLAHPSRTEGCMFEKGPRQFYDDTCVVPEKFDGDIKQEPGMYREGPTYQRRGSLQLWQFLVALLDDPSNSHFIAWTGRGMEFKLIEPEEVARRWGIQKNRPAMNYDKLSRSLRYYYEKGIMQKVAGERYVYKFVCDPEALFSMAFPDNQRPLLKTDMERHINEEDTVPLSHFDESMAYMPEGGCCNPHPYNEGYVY
CRX, sequence (O43186 whole entry): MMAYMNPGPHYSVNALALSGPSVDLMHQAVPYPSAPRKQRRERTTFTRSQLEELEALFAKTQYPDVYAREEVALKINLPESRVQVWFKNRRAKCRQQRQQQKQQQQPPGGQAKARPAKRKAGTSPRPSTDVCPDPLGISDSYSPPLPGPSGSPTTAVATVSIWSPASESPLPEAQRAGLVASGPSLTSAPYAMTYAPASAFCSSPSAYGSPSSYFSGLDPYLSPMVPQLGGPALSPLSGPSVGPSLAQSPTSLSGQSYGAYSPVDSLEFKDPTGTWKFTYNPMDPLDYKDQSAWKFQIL
HSF1, sequence (Q00613 whole entry): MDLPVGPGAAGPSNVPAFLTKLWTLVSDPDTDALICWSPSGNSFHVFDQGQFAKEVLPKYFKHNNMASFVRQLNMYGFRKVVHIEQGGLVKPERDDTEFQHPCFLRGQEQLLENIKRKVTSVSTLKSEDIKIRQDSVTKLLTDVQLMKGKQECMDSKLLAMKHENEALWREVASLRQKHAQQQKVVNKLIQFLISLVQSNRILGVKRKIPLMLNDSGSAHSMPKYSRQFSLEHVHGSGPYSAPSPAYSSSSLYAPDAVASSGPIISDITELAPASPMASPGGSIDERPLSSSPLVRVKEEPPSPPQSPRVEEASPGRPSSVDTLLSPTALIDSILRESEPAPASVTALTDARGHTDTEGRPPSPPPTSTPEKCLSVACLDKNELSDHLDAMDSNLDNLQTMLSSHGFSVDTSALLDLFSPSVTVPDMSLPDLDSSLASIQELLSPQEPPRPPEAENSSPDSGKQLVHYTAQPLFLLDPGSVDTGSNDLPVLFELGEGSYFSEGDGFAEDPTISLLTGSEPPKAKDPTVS
ELF1, sequence (P32519 whole entry): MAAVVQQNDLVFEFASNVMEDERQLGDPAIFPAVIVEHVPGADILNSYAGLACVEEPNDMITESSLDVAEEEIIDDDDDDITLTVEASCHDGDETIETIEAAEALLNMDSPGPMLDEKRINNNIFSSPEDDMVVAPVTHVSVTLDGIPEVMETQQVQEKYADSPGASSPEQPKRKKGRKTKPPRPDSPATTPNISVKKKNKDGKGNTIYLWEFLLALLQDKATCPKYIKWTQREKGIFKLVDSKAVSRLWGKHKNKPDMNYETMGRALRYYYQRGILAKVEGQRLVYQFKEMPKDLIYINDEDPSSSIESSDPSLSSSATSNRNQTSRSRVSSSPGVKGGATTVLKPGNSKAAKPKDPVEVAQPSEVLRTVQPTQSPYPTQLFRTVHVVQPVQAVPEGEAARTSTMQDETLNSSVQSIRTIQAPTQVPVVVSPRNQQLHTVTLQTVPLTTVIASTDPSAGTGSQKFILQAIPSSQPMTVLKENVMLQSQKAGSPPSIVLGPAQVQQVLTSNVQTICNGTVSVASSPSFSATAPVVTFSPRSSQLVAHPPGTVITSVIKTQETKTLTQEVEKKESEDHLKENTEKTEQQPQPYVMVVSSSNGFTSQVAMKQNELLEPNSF
SPIB, sequence (Q01892 whole entry): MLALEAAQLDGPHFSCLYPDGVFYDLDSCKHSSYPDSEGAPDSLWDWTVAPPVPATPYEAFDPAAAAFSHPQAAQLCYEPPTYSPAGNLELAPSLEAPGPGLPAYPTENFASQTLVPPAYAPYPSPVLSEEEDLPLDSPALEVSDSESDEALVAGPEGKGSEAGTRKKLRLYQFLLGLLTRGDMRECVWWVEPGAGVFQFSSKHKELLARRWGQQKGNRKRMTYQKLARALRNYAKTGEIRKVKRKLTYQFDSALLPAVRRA

## CATTCT
FLI1
  binding signal: 1.37 fold enrichment (6-mer frequency, TF over GST control)
ELK1
  binding signal: 1.33 fold enrichment (6-mer frequency, TF over GST control)
GABPA
  binding signal: 1.25 fold enrichment (6-mer frequency, TF over GST control)
ERG
  binding signal: 1.27 fold enrichment (6-mer frequency, TF over GST control)
ELF1
  binding signal: 1.4 fold enrichment (6-mer frequency, TF over GST control)
EHF
  binding signal: 1.35 fold enrichment (6-mer frequency, TF over GST control)
SPI1
  binding signal: 1.26 fold enrichment (6-mer frequency, TF over GST control)
SPIB
  binding signal: 1.22 fold enrichment (6-mer frequency, TF over GST control)
ELK3
  binding signal: 1.28 fold enrichment (6-mer frequency, TF over GST control)
FEV
  binding signal: 1.29 fold enrichment (6-mer frequency, TF over GST control)
ETV5
  binding signal: 1.28 fold enrichment (6-mer frequency, TF over GST control)
HSF1
  binding signal: 2.56 fold enrichment (6-mer frequency, TF over GST control)
SPIC
  binding signal: 1.31 fold enrichment (6-mer frequency, TF over GST control)
ELF4
  binding signal: 1.37 fold enrichment (6-mer frequency, TF over GST control)
ELK4
  binding signal: 1.36 fold enrichment (6-mer frequency, TF over GST control)
ETV2
  binding signal: 1.36 fold enrichment (6-mer frequency, TF over GST control)
ELF3
  binding signal: 1.22 fold enrichment (6-mer frequency, TF over GST control)
CRX
  binding signal: 1.63 fold enrichment (6-mer frequency, TF over GST control)
ETV1
  binding signal: 1.31 fold enrichment (6-mer frequency, TF over GST control)
